Results on 27 compounds are retold here after PubChem BioAssay (EPA / NIEHS).

Activity calls are given as the source filed them. Rule for the calls: active = hit-call score of the fitted dose curve at least 0.9, where 1 is the maximum; inactive = score below 0.9.

Read-out in the first assay: CD38, CD38 (gene 952)
Briefly: BSK_SAg_CD38: BioMAP Diversity Plus: SAg Assay for CD38 Biomarker Activity (AID 2283087). The conditions noted are these: primary human HUVEC with PBMC; actives raise or lower the signal. Summed up:
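Fluorescence ELISA of cell-surface CD38 served as the read-out, with either increase or decrease fitted against DMSO controls. Cells were a human umbilical vein endothelium plus PBMC co-culture under SEB/TSST-1 stimulation, measured 24 h after dosing.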
`CCCCN1C(=O)[C@@H]([C@H](O)C2CCCCC2)NC(=O)C12CCN(Cc1ccc(Oc3ccc(C(=O)O)cc3)cc1)CC2`: the result was inactive.
Still for that read-out and setting: in the case of `C[Si](C)(C)C(F)(F)C(F)(F)C(F)(F)F` it was “inactive”; in that of `OCc1c[nH]c2ccccc12`, “inactive”; in that of `C[C@]12C=CC(=O)C=C1CC[C@H]1[C@@H]3C[C@@H](O)[C@](O)(C(=O)CO)[C@@]3(C)C[C@H](O)[C@@]12F`, “inactive”.
Take `S=P(N1CC1)(N1CC1)N1CC1`: the outcome was inactive.
The same measure, in the same setting: next, `CCCOc1ccc(S(=O)(=O)N2CCN(CC)CC2)cc1-c1nc2c(CC)n(Cc3ccccn3)nc2c(=O)[nH]1`: “inactive”.
Still for that read-out and setting: next, `Cc1ccc(S(=O)(=O)NC(=O)NN2CCCCCC2)cc1`: “inactive”; `CC(C)c1nnc2ccc(-c3ocnc3-c3cc(F)ccc3F)cn12`: “inactive”.
For `CCCCCCCCCCCCCCO`, the concentration at half-maximal activity (AC50) (in general, the midpoint of the concentration-response curve, whichever way the signal moves) was 31.1 µM (active).
In the case of `OC[C@H]1O[C@@](CO)(O[C@H]2O[C@H](CO)[C@@H](O)[C@H](O)[C@H]2O)[C@@H](O)[C@@H]1O`, the outcome was inactive.
As to `COCc1nnc(-c2ccc[n+]([O-])c2)n1-c1c(Cl)c(Cl)cc2[nH]c(=O)c(=O)[nH]c12`, the result was inactive.
Same read-out and setting: next, `O=C(Cl)C(F)(F)C(F)(F)C(F)(F)C(=O)Cl`: “inactive”.
Consider `OC(CCl)CCl`, for which the result was inactive.
Turning to `CCn1nc(C)c2c1C(=O)NCC(c1ccc(O)cc1)=N2`, the AC50 is 8.91 µM (active).
Turning to `O=S1(=O)CCCO1`, the result was inactive.
Take `c1ccc(C(O[C@@H]2CCCN(CCc3ccc4c(c3)OCO4)C2)c2ccccc2)cc1`: the half-maximal activity concentration (AC50) is 30.6 µM (active).
`O=S(=O)(O)CCC(F)(F)C(F)(F)C(F)(F)C(F)(F)C(F)(F)C(F)(F)F`: the result was inactive.
Still for that read-out and setting: in the case of `NC(=O)N1c2ccccc2C=Cc2ccccc21` it was “inactive”.
Take `c1ccc2c(c1)-c1cccc3c1c-2cc1ccccc13`: the result was inactive.
On the same count and under the same terms, in the case of `CCOc1ccc2[nH]cc(C(=O)NCc3ccccc3)c(=O)c2n1` it was “inactive”.
For the compound `CCc1ccc(O)c(C(C)(C)C)c1`, the AC50 is 26.7 µM (active).
On to `CCc1cccc(CC)c1N`, for which the result was inactive.
In the case of `FC(F)=C(F)C(F)(F)C(F)(F)C(F)(F)C(F)(F)C(F)(F)C(F)(F)F`, the outcome was inactive.
On the same count and under the same terms, next, `NNC(=O)c1ccncc1`: “inactive”; `OC[C@H]1O[C@@H]2O[C@H]3[C@H](O)[C@@H](O)[C@@H](O[C@H]4[C@H](O)[C@@H](O)[C@@H](O[C@H]5[C@H](O)[C@@H](O)[C@@H](O[C@H]6[C@H](O)[C@@H](O)[C@@H](O[C@H]7[C@H](O)[C@@H](O)[C@@H](O[C@H]1[C@H](O)[C@H]2O)O[C@@H]7CO)O[C@@H]6CO)O[C@@H]5CO)O[C@@H]4CO)O[C@@H]3CO`: “inactive”.
Take `CCCCCCCC1CCC(=O)O1` (centres undefined): the outcome was inactive.
With `OCC(CO)(CO)CO`, the outcome was inactive.

Read-out in a further assay: CD40, CD40 (gene 958)
Briefly: BSK_SAg_CD40: BioMAP Diversity Plus: SAg Assay for CD40 Biomarker Activity (AID 2283088). The conditions noted are these: primary human HUVEC with PBMC; actives raise or lower the signal. The essentials: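 Fluorescence ELISA read-out of CD40 from umbilical vein endothelium plus peripheral blood mononuclear cells, sampled 24 h after dosing. Values come from bidirectional curve fitting with DMSO as baseline.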
Take `CCCOc1ccc(S(=O)(=O)N2CCN(CC)CC2)cc1-c1nc2c(CC)n(Cc3ccccn3)nc2c(=O)[nH]1`: the outcome was inactive.
Consider `CC(C)c1nnc2ccc(-c3ocnc3-c3cc(F)ccc3F)cn12`, for which the outcome was inactive.
For `CCCCCCCCCCCCCCO`, the AC50 is 34.1 µM (active).
With `OC[C@H]1O[C@@](CO)(O[C@H]2O[C@H](CO)[C@@H](O)[C@H](O)[C@H]2O)[C@@H](O)[C@@H]1O`, the outcome was inactive.
For `COCc1nnc(-c2ccc[n+]([O-])c2)n1-c1c(Cl)c(Cl)cc2[nH]c(=O)c(=O)[nH]c12`, the result was inactive.
Still for that read-out and setting: in the case of `O=C(Cl)C(F)(F)C(F)(F)C(F)(F)C(=O)Cl` it was “inactive”.
Same read-out and setting: next, `OC(CCl)CCl`: “inactive”.
`c1ccc(C(O[C@@H]2CCCN(CCc3ccc4c(c3)OCO4)C2)c2ccccc2)cc1`: the concentration at half-maximal activity (AC50) is 30.4 µM (active).
Turning to `O=S(=O)(O)CCC(F)(F)C(F)(F)C(F)(F)C(F)(F)C(F)(F)C(F)(F)F`, the result was inactive.
For `NC(=O)N1c2ccccc2C=Cc2ccccc21`, the result was inactive.
On the same count and under the same terms, in the case of `c1ccc2c(c1)-c1cccc3c1c-2cc1ccccc13` it was “inactive”.
As to `CCOc1ccc2[nH]cc(C(=O)NCc3ccccc3)c(=O)c2n1`, the outcome was inactive.
Regarding `CCc1cccc(CC)c1N`, the outcome was inactive.
With `CCCCCCCC1CCC(=O)O1` (centres undefined), the result was inactive.

Read-out in another assay: CD69, CD69 (gene 969)
Briefly: BSK_SAg_CD69: BioMAP Diversity Plus: SAg Assay for CD69 Biomarker Activity (AID 2283089). The following applies: primary human HUVEC with PBMC; actives raise or lower the signal. The essentials:
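ELISA, fluorescence read-out: CD69 on human umbilical vein endothelial cell + PBMC co-culture, 24 h post-dosing. Gain or loss of signal fitted bidirectionally against DMSO baseline.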
Consider `CCCCN1C(=O)[C@@H]([C@H](O)C2CCCCC2)NC(=O)C12CCN(Cc1ccc(Oc3ccc(C(=O)O)cc3)cc1)CC2`, for which the result was inactive.
Same read-out and setting: in the case of `C[Si](C)(C)C(F)(F)C(F)(F)C(F)(F)F` it was “inactive”.
In the case of `OCc1c[nH]c2ccccc12`, the result was inactive.
As for `C[C@]12C=CC(=O)C=C1CC[C@H]1[C@@H]3C[C@@H](O)[C@](O)(C(=O)CO)[C@@]3(C)C[C@H](O)[C@@]12F`, the result was inactive.
For `S=P(N1CC1)(N1CC1)N1CC1`, the result was inactive.
As to `Cc1ccc(S(=O)(=O)NC(=O)NN2CCCCCC2)cc1`, the result was inactive.
On the same count and under the same terms, in the case of `CCn1nc(C)c2c1C(=O)NCC(c1ccc(O)cc1)=N2` it was “inactive”.
The same measure, in the same setting: in the case of `O=S1(=O)CCCO1` it was “inactive”.
On the same count and under the same terms, in the case of `CCc1ccc(O)c(C(C)(C)C)c1` it was “inactive”; in that of `FC(F)=C(F)C(F)(F)C(F)(F)C(F)(F)C(F)(F)C(F)(F)C(F)(F)F`, “inactive”.
For the compound `NNC(=O)c1ccncc1`, the result was inactive.
The same measure, in the same setting: in the case of `OC[C@H]1O[C@@H]2O[C@H]3[C@H](O)[C@@H](O)[C@@H](O[C@H]4[C@H](O)[C@@H](O)[C@@H](O[C@H]5[C@H](O)[C@@H](O)[C@@H](O[C@H]6[C@H](O)[C@@H](O)[C@@H](O[C@H]7[C@H](O)[C@@H](O)[C@@H](O[C@H]1[C@H](O)[C@H]2O)O[C@@H]7CO)O[C@@H]6CO)O[C@@H]5CO)O[C@@H]4CO)O[C@@H]3CO` it was “inactive”; in that of `OCC(CO)(CO)CO`, “inactive”.
